Assay outcomes as filed in PubChem BioAssay.
Mdm2-MdmX inh: human Mdm2/MdmX binding inhibition. O15151+Q00987. SaOS-2 split-luciferase Mdm2/MdmX complementation, luminescence. inhibition, % at 8 µM. 330,000 tested, 3% active. AID 485346;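 active = inhibition of at least 50% at 8 µM in the primary screen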
tim10-1 inh: inhibits growth of tim10-1 mutant yeast. S. cerevisiae tim10-1 ts strain growth, BacTiter-Glo, 24 h. inhibition, % at 20 µM. 330,000 tested, 2.2% active. AID 463190;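 active = inhibition of at least 40%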;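 note: mutant grown at 25 °C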
tim23-1 inh: growth inhibitors of tim23-1 mutant yeast; inhibition, % at 20 µM; 330,000 tested, 1.3% active; AID 463212; S. cerevisiae tim23-1 growth, BacTiter-Glo luminescence, 24 h;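 active = growth inhibition of the mutant yeast at or above 50%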;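 note: temperature-sensitive mutant grown at 25 °C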
MPTP block: inhibitors of mitochondrial permeability transition pore; isolated mouse mitochondria, Ca2+ swelling absorbance, 30 min; inhibition, % at 10 µM; AID 602449; 360,000 tested, 1.4% active;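 active = inhibition of 50% or more, scaled per plate between neutral and stimulator controls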
TIM10 inh: TIM10 yeast growth inhibition | 330,000 tested, 1.4% active | AID 463195 | inhibition, % at 10 µM | S. cerevisiae TIM10 strain growth, BacTiter-Glo luminescence, 24 h;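 active = inhibition of 40% or more at the single tested concentration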;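 note: wild-type TIM10 isogenic control strain grown at permissive 25 °C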
tim10-1 conf: tim10-1 yeast growth inhibition, confirmed; AID 463213; 7,400 tested, 56% active; shares compounds with tim10-1 inh; S. cerevisiae tim10-1 ts strain growth, BacTiter-Glo, 24 h; inhibition, % at 20 µM;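 active = inhibition of yeast growth at or above a set limit in either of two repeat tests at 20 µM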;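 note: tim10-1 mutant grown at permissive 25 °C to find synthetic lethal compounds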
Numbers stand for hits; i = inactive; nt = no result shown. In the library only some 6.3% were active in any assay of this set; here they are far more common.

SMILES	Mdm2-MdmX inh	tim10-1 inh	tim23-1 inh	MPTP block	TIM10 inh	tim10-1 conf
O=C(O)CC/C(=N\Nc1ccc(Cl)cc1)c1cccs1	i	41.5	i	i	i	i
CC(C)OP(=O)(OC(C)C)C(Nc1ccccn1)c1ccc(F)cc1 (stereo unspecified)	i	46	i	i	i	i
CCc1cc2c(C)cc(=O)oc2cc1OC(=O)C1CCCN1C(=O)OC(C)(C)C (stereo unspecified)	i	46	i	nt	i	i
Cc1sc2ccc3sccc3c2[n+]1C	i	43.5	i	i	i	46.0
Cn1cc(S(=O)(=O)NC[C@H]2O[C@@H](n3ccc(=O)[nH]c3=O)[C@H](O)[C@@H]2O)cn1	nt	nt	nt	i	nt	nt
Cc1ccccc1N=Nc1c(C)[nH]n(C(N)=S)c1=O	i	41	i	i	i	i
Nc1nc(Nc2cccc(C(F)(F)F)c2)nc(C(F)(F)F)n1	i	44.1	i	i	i	35.4
O=S(=O)(N1CCCCC1)N1CCN(CC(O)COc2ccc3cc(Br)ccc3c2)CC1 (stereo unspecified)	i	45	i	i	i	i
CCc1cc2ccc(C)cc2nc1SCC(=O)N1CCN(C(=O)c2ccco2)CC1	i	42	i	i	i	i
COc1ccc(Cn2c(=O)[nH]c3cc(C(=O)NCCCOC(C)C)ccc3c2=O)cc1	i	i	i	i	i	nt
CCCOc1ccc(C(=O)NNC(=S)NC(=O)c2cc(-c3ccccc3)nc3ccccc23)cc1	i	45.0	i	i	i	38.0
CC1(C)c2[nH]c3ccccc3c2C[C@@H]2C(=O)N(Cc3ccc(F)cc3)C(=O)N21	i	44.6	i	i	i	i
COc1ccc(S(=O)(=O)N2CCC[C@@H]2C(=O)N2CCC[C@H]2C(=O)NCc2ccncc2)cc1C	nt	nt	nt	i	nt	nt
Cc1cccc(NC(=O)Nc2nnc([C@H]3C[C@H](O)[C@@H](CO)O3)s2)c1	nt	nt	nt	i	nt	nt
CCc1ccc2nc3nc(C)cc(C)c3c(N)c2c1	i	46.6	i	i	i	40.8
CCOC(=O)c1nn(C)c2[nH]c(=O)n(C)c(=O)c12	nt	nt	nt	i	nt	nt
COC(=O)/C=C1\OCc2ccccc21	nt	nt	nt	i	nt	nt
Cc1cc(C)c(C#N)c(SCC(=O)c2ccccc2)n1	i	i	i	i	i	nt
CCCCNc1nc2ccccc2nc1Cl	i	i	i	i	i	nt
C#CCOc1ccc(CNC[C@H]2O[C@@H](n3ccc(N)nc3=O)[C@H](O)[C@@H]2O)cc1	nt	nt	nt	i	nt	nt
O=C(CCCOc1ccc(Cl)cc1Cl)n1nnc2ccccc21	i	53.6	i	i	i	38.6
CC(=O)Nc1ccc(C(=O)OCCc2ccccc2)cc1	i	42	i	i	i	33
O=C(O)c1cccc(N2C(=O)C=CC2=O)c1	nt	nt	nt	i	nt	nt
Nc1c(C(=O)c2ccccc2)sc2snc(SCC(=O)c3ccccc3)c12	i	62.2	i	i	i	66.5
[O-][n+]1cc(Cl)cc(Cl)c1	nt	nt	nt	i	nt	nt
SMILES	Mdm2-MdmX inh	tim10-1 inh	tim23-1 inh	MPTP block	TIM10 inh	tim10-1 conf
Cc1cc(C)c(C(=O)N2CCCC(N3CCN(c4cccc(C(F)(F)F)c4)CC3)C2)o1 (stereo unspecified)	i	44	i	i	i	i
COC(=O)c1cccc2c1-c1ccccc1/C2=N\NC(N)=O	i	40.4	i	i	i	i
CCNC(=S)NNC(=O)c1cc(-c2cc(C)ccc2C)nc2ccccc12	i	45.0	i	i	i	41.2
COc1ccc(C)cc1NC(=S)NNC(=O)c1ccccc1Cl	i	44.0	i	i	i	47.9
Cc1ccn2c(NC(=O)c3cccs3)c(-c3ccccc3)nc2c1	i	i	i	i	i	nt
COc1ccc(Cl)cc1C(=O)Nc1ccc2c(c1)OCO2	i	45.8	i	i	i	35.3
CC(C)[C@@H](C(=O)N[C@@H](CCc1ccc(O)cc1)C(=O)O)N(C)C(=O)[C@H](CO)NC(=O)[C@@H](O)[C@H](N)CCCCCCCCl	nt	nt	nt	i	nt	nt
COC(=O)[C@@]12C[C@@H](CC(=O)NCc3cccs3)C(=O)N(Cc3cccc4ccccc34)C1=CCC(C)(C)C2	nt	nt	nt	i	nt	nt
CCOc1cccc(/C=N/NC(=S)Nc2cc(S(=O)(=O)N3CCOCC3)ccc2N2CCOCC2)c1O	i	43.9	i	i	i	i
Cc1ccc2c(=O)n3c(nc2c1)C(Cc1ccccc1)NC(=O)c1cc2ccccc2cc1-3 (stereo unspecified)	nt	nt	nt	i	nt	nt
